Measured values taken from PubChem BioAssay.
The source made the active and inactive calls.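 The calls were made as follows, unless noted: active = visual image review flags a hit and inhibition of aggregation exceeds 20%; inconclusive = visual hit but inhibition at or below 20%; inactive = no hit on visual image review.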

How the values were obtained:
[1] = inhibitors of TNFa-induced NFkB p65 translocation, primary screen, imaging, HUVEC, MLSMR starter and 10KST1 sets (AID 438;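 active = inhibition above 20% together with a positive visual image hit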;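 also: compound added about 3h40 before a 20 min TNFalpha stimulation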;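 as to inhibition: signal is the nuclear over cytoplasmic p65 intensity ratio per well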); conditions: HUVEC TNFa-induced p65 nuclear translocation; cell count: measured here: nuclei count (cytotoxicity indicator), at 2.08 µM; inhibition: at 2 µM, stronger effect = higher value, 0% TNFa-plus-vehicle, 100% no-TNFa wells
[2] = inhibitors of mutant huntingtin aggregation, primary screen, imaging, exon1htt(103Q)mCFP cells, high-content imaging (AID 483); conditions: exon1htt(103Q)mCFP cell line, aggregate imaging, at 2 µM; inhibition of aggregation: stronger effect = higher value; nuclei count: measured here: cell count, toxicity;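 also: compound exposure lasted 3 days before fixation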;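 as to nuclei count: percent of the per-plate median nuclei count of sample wells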
[3] = inhibitors of E-selectin induction by TNFa, primary screen, imaging, HUVEC, immunofluorescence, MLSMR starter and 10KST1 sets (AID 487;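 active = visually confirmed hit in the image check and inhibition above 20%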;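 as to inhibition: signal is fraction of cell area covered by stained E-selectin grains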;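 as to nuclei count: 100% = median nuclei count of all wells on the same plate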); conditions: HUVEC TNFalpha-induced E-selectin immunofluorescence imaging, at 2 µM; inhibition: stronger effect = higher value; nuclei count: measured here: cell number, toxicity
[4] = molecular target: Voltage-gated potassium channel subunit beta-2 (Rattus norvegicus) (UniProt P62483); test: KvBeta enzyme negative modulators, primary screen, biochemical, NADPH fluorescence (AID 622;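 active = fluorescence slope higher than the sample average by over 3 SD, cut at about -0.22 in these data, passing the limit was not always enough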;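 also: slope of raw intensity against log time taken from 70 to 1610 s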); conditions: recombinant KvBeta, 4-cyanobenzaldehyde reduction, at 10 µM, stronger effect = higher value
Sequence of Voltage-gated potassium channel subunit beta-2 (Rattus norvegicus) (P62483 whole entry, looked up): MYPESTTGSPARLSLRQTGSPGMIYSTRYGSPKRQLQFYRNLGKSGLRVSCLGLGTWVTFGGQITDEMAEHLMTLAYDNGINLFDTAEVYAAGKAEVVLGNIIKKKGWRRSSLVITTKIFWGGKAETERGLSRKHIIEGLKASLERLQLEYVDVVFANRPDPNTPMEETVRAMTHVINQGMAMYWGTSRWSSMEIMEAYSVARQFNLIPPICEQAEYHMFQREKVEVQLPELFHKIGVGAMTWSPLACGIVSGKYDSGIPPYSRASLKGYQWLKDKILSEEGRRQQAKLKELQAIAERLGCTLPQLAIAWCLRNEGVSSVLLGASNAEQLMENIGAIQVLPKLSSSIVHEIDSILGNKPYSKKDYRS

[5] = molecular target: Voltage-gated potassium channel subunit beta-2 (Rattus norvegicus) (UniProt P62483); test: KvBeta positive modulators, primary screen, biochemical, NADPH fluorescence (AID 623;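 active = NADPH fluorescence slope more negative than the mean of all samples by about 3 SD, 99.7% confidence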;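 also: fluorescence intensity change per second fitted from 20 to 320 s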); conditions: Recombinant KvBeta, NADPH fluorescence decrease slope, 10 min; at 10 µM; stronger effect = lower value
[6] = molecular target: Alpha-2C adrenergic receptor (Homo sapiens) (UniProt P18825); test: modulators of alpha2C/GIRK thallium flux, primary screen, cell-based, HEK293 alpha2C/GIRK1/2 (AID 624;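 active = fluorescence slope after compound addition differing from the mean of all screened samples at 99.7% confidence, in either direction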;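 also: slope of fluorescence ratio to pre-addition baseline per second over 15 to 24 s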); conditions: thallium flux BTC fluorescence, at 10 µM, actives lie on both sides
Sequence of Alpha-2C adrenergic receptor (Homo sapiens) (P18825 whole entry, looked up): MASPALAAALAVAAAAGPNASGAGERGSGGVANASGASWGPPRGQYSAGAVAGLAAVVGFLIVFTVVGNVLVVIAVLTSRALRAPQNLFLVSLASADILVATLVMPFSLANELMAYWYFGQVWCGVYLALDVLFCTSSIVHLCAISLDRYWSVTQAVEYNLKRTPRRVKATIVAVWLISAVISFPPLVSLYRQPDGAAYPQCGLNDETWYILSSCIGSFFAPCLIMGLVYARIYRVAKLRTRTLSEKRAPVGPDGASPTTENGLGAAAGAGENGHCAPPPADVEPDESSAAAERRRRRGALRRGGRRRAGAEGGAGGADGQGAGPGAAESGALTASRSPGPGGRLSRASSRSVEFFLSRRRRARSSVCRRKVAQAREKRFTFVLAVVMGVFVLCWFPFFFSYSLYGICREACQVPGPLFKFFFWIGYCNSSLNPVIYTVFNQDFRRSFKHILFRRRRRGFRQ

[7] = inhibitors of Sendai virus-induced IRF3 signaling, primary screen, TLR/RLR signaling modifier project, cell-based, Sendai virus stimulus, luciferase, 10K MLSCN set (AID 602276;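 active = inhibition at or above 50% at 10 µM; inactive = inhibition below 50%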;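 also: firefly luciferase from ISG56 promoter only with Renilla not read in this screen; 0% = Sendai virus plus DMSO and 100% = medium plus DMSO without virus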); conditions: HEK293 RL24 IRF3 luciferase reporter, at 10 µM, stronger effect = higher value
[8] = inhibitors of poly I:C-induced TLR3 signaling, primary screen, cell-based, poly I:C stimulus, luciferase, 10K MLSCN set (AID 602277;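 active = inhibition of the reporter signal at or above 50%; inactive = inhibition below 50%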); conditions: HEK293-TLR3 RL24 IRF3 luciferase reporter, at 10 µM, stronger effect = higher value

Row | Compound | cell count [1] | inhibition [1] | inhibition of aggregation [2] | nuclei count [2] | inhibition [3] | nuclei count [3] | fluorescence slope [4] | NADPH fluorescence slope [5] | slope [6] | inhibition [7] | inhibition [8]
1 | COc1ccc2c(=O)c3c(=O)n(Cc4ccco4)c(-c4cc(OC)c(OC)c(OC)c4)nc3oc2c1 | 483 | -9.2% (inactive) | -28.3% (inactive) | 96.6% | -11.9% (inactive) | 121% | -0.525 (inactive) | 5.6e-06 (inactive) | 0.00457 (inactive) | 3.4% (inactive) | -1.04% (inactive)
2 | CC(=O)Nc1ccc(-c2nn[nH]n2)cc1Cl | 630 | -10.7% (inactive) | -3% (inactive) | 69.9% | 0.8% (inactive) | 97.8% | -0.546 (inactive) | -2.3e-05 (inactive) | 0.00431 (inactive) | 13.2% (inactive) | 12.5% (inactive)
3 | Cn1c(C(=O)NCCC2=CCCCC2)cc2c(=O)n3ccccc3nc21 | 261 | 31.6% (active) | 5.6% (inactive) | 92.2% | 46.7% (inactive) | 71.3% | -0.128 (active) | 1.2e-05 (inactive) | 0.00542 (inactive) | -27.5% (inactive) | -62% (inactive)
4 | COC(=O)c1ccc(C2C(C#N)=C(N)Oc3cc(C)n(C)c(=O)c32)cc1 (stereo not drawn) | 551 | -11.1% (inactive) | 0.4% (inactive) | 111% | -1.7% (inactive) | 111% | -0.499 (inactive) | -4.1e-05 (inactive) | 0.00425 (inactive) | 9.77% (inactive) | 6% (inactive)
5 | Cc1ccccc1OCc1nnc(SCC(=O)NCc2ccccc2)n1C | 409 | 3.9% (inactive) | -6.5% (inactive) | 106% | -22.7% (inactive) | 120% | -0.521 (inactive) | 5.8e-06 (inactive) | 0.00575 (inactive) | 12% (inactive) | 23.6% (inactive)
6 | Cc1ccc(C)c(N2CCN(CCCNC(=O)Cn3cc4c(n3)CCCCC4)CC2)c1 | 771 | -4.3% (inactive) | -55.1% (inactive) | 114% | -60.6% (inactive) | 110% | -0.619 (inactive) | -3.7e-05 (inactive) | 0.00461 (inactive) | 7.36% (inactive) | 19% (inactive)
7 | C/C(N)=C(/C#N)C(=O)COC(=O)c1cc(S(=O)(=O)N2CCCCC2)ccc1C | 508 | 7.7% (inactive) | -28.1% (inactive) | 104% | 12.6% (inactive) | 85.7% | -0.366 (inactive) | 1.2e-05 (inactive) | 0.00665 (inactive) | 7.49% (inactive) | 6.72% (inactive)
8 | Cc1ccnc(NC(=O)C2CCCN(S(=O)(=O)c3cnc[nH]3)C2)c1 (stereo not drawn) | 526 | -2.4% (inactive) | 39.4% (active) | 84.3% | -81.7% (inactive) | 110% | -0.564 (inactive) | -2.6e-05 (inactive) | 0.00685 (inactive) | -13.6% (inactive) | 7.28% (inactive)
9 | COc1cc2c(C#N)c(N3CCN(c4ccccc4OC)CC3)nc(N)c2c(N)n1 | 660 | 0.7% (inactive) | -14.7% (inactive) | 99.8% | -76.6% (inactive) | 109% | -0.178 (inactive) | 1.8e-06 (inactive) | 0.00562 (inactive) | -0.302% (inactive) | -36.5% (inactive)
10 | CC(=O)c1c(C)[nH]c(C(=O)OCc2nnc(-c3ccccc3)o2)c1C | 757 | -7.8% (inactive) | -14.5% (inactive) | 122% | -43.7% (inactive) | 110% | -0.639 (inactive) | 4.8e-05 (inactive) | 0.00623 (inactive) | 14.6% (inactive) | 12.4% (inactive)
11 | CCn1c(SCC(=O)N2CCN(c3ccc(Cl)cc3)CC2)nc2ccccc2c1=O | 324 | 8.1% (inactive) | 19.7% (inactive) | 83.7% | -184% (inactive) | 102% | -0.545 (inactive) | 4e-05 (inactive) | 0.00578 (inactive) | -8.17% (inactive) | -12.7% (inactive)
12 | CN1CCN(S(=O)(=O)c2ccc(NC(=O)c3ccc(F)cc3)cc2)CC1 | 624 | 0% (inactive) | -2.2% (inactive) | 105% | -22.1% (inactive) | 85% | -0.424 (inactive) | -2.3e-05 (inactive) | 0.00505 (inactive) | 0.12% (inactive) | -12.3% (inactive)
13 | CCn1cc(C(=O)NCc2ccccc2OC)c(=O)c2cc(S(=O)(=O)N(C)C)ccc21 | 665 | -5.5% (inactive) | 7.5% (inactive) | 74.5% | -39.5% (inactive) | 113% | -0.425 (inactive) | -4e-05 (inactive) | 0.00524 (inactive) | 13.2% (inactive) | 23.7% (inactive)
14 | Cn1c(=O)c2c(nc(CN3CCc4ccccc4C3)n2Cc2cccc(Cl)c2)n(C)c1=O | 646 | 8% (inactive) | 0.6% (inactive) | 102% | -22.8% (inactive) | 124% | -0.575 (inactive) | -4.8e-05 (inactive) | 0.00753 (inactive) | 19.5% (inactive) | -58.7% (inactive)
15 | O=C(O)c1ccc2noc(-c3ccccc3)c2c1 | 755 | -8.7% (inactive) | 16.9% (inactive) | 103% | -15% (inactive) | 123% | -0.378 (inactive) | -3.4e-05 (inactive) | 0.00344 (inactive) | -20.8% (inactive) | -49.6% (inactive)
16 | O=C(Nc1ccon1)c1cc(-c2ccccc2)nc2ccccc12 | 364 | -8% (inactive) | 22.5% (inactive) | 98.4% | -48.5% (inactive) | 116% | -0.286 (inactive) | -6.3e-05 (inactive) | 0.00497 (inactive) | -24.1% (inactive) | 99.8% (active)
17 | COc1ccc(-c2nc(CCNC(=O)c3ccco3)cs2)cc1OC | 696 | -9.6% (inactive) | -8.9% (inactive) | 102% | -4% (inactive) | 114% | -0.524 (inactive) | -2.4e-05 (inactive) | 0.00779 (inactive) | 22.7% (inactive) | -5.2% (inactive)
18 | Cc1ccc(NC(=O)COS(=O)c2ccc(C)cc2)cc1 (stereo not drawn) | 420 | 5.8% (inactive) | 2.9% (inactive) | 94.3% | -11.2% (inactive) | 125% | -0.58 (inactive) | -2e-05 (inactive) | 0.00583 (inactive) | 6.94% (inactive) | -1.39% (inactive)
19 | CC(=O)Nc1ccc(S(=O)(=O)N(C2=NCC(C)S2)c2ccccc2)cc1 (stereo not drawn) | 594 | 5.4% (inactive) | -4.5% (inactive) | 95.5% | -9.1% (inactive) | 109% | -0.496 (inactive) | -1.6e-05 (inactive) | 0.00617 (inactive) | 11.6% (inactive) | 11.1% (inactive)
20 | CC1CCCCN1CCNC(=O)C1CCN(S(=O)(=O)c2cccc3cccnc23)CC1 (stereo not drawn) | 450 | -0.8% (inactive) | 5.9% (inactive) | 72.5% | -54.5% (inactive) | 105% | -0.522 (inactive) | -4e-05 (inactive) | 0.00613 (inactive) | 6.15% (inactive) | 39.6% (inactive)
21 | Nc1ccc(-c2ccc(N)cc2C(F)(F)F)c(C(F)(F)F)c1 | 510 | -15.4% (inactive) | -0.4% (inactive) | 96.5% | -3.6% (inactive) | 101% | -0.446 (inactive) | -9.4e-05 (inactive) | 0.00482 (inactive) | 16.9% (inactive) | 24% (inactive)
22 | COc1ccc(NC(=O)c2ccco2)cc1NC(=O)c1cccs1 | 400 | 3.8% (inactive) | 4.3% (inactive) | 95.9% | 13.8% (inactive) | 92.8% | -0.421 (inactive) | 2.6e-05 (inactive) | 0.00585 (inactive) | -10.6% (inactive) | -14.2% (inactive)
23 | C=CCn1c(COc2ccc(CC)cc2)nnc1SC/C(O)=C(\C#N)c1nc2ccccc2[nH]1 | 705 | -4.3% (inactive) | 3.6% (inactive) | 101% | -10.1% (inactive) | 108% | -0.379 (inactive) | 8.9e-06 (inactive) | 0.0031 (inactive) | 21.3% (inactive) | 14.4% (inactive)
24 | COC(=O)c1oc2ccc(Br)cc2c1NC(C)=O | 644 | -0.8% (inactive) | 35.6% (active) | 90.2% | -28.5% (inactive) | 112% | -0.575 (inactive) | -3.5e-05 (inactive) | 0.00664 (inactive) | 16.9% (inactive) | 30.7% (inactive)
25 | O=C1c2ccccc2C(Nc2ccc3c(c2)OCCO3)N1Cc1ccco1 (stereo not drawn) | 548 | -2% (inactive) | 17.5% (inactive) | 102% | -106% (inactive) | 132% | -0.589 (inactive) | -2.3e-05 (inactive) | 0.00424 (inactive) | 12.3% (inactive) | 7.32% (inactive)
26 | O=C(Nc1ccc2c(c1)nc1n2CCSC1)c1ccccc1 | 487 | -0.5% (inactive) | 13.7% (inactive) | 106% | -0.8% (inactive) | 119% | -0.444 (inactive) | -1.4e-05 (inactive) | 0.00391 (inactive) | -30.3% (inactive) | -80.3% (inactive)
27 | Cn1c(=O)c2c(nc(CN3CCN(c4ccccc4F)CC3)n2CCN2CCOCC2)n(C)c1=O | 317 | -6.9% (inactive) | 13.3% (inactive) | 114% | -26.9% (inactive) | 107% | -0.288 (inactive) | -2.7e-05 (inactive) | 0.00647 (inactive) | 17.6% (inactive) | 17.1% (inactive)
28 | Cc1ccc(CNC(=O)C2CC(=O)OC23CCCC3)c(C)c1 (stereo not drawn) | 410 | 17.5% (inactive) | -25.4% (inactive) | 104% | 8.3% (inactive) | 102% | -0.593 (inactive) | 4.6e-07 (inactive) | 0.00501 (inactive) | 17.7% (inactive) | 20.9% (inactive)
